Results from publication PMC7819943, “Rice protein-binding microarrays: a tool to detect cis-acting elements near promoter regions in rice”.
Over roughly 39,000 sequences, “fluorescence intensity (a.u.)” has its median near 4,300; the highest 2% begin near 39,000. Shown is part of a subset that was picked to be rich in the highest values.

biological target: T1, OsSMF1 (Oryza sativa, UniProt Q6ZLB0 1-436); experiment: protein-binding microarray (RPBM); PBS, 2% BSA, 51.3 ng/ul salmon testes DNA, 50 uM zinc acetate, 200 nM TF, 25 C, 1 h; high values mean tight binding; details: protein: recombinant; tags: N-terminal polyhistidine and DsRed monomer fusion (pET32a); chain copies: 2; label: CyDye5-dUTP incorporated in the synthesized complementary strand; 3' TTTTT single-stranded linker to array surface; dsDNA, one strand shown
T1 sequence: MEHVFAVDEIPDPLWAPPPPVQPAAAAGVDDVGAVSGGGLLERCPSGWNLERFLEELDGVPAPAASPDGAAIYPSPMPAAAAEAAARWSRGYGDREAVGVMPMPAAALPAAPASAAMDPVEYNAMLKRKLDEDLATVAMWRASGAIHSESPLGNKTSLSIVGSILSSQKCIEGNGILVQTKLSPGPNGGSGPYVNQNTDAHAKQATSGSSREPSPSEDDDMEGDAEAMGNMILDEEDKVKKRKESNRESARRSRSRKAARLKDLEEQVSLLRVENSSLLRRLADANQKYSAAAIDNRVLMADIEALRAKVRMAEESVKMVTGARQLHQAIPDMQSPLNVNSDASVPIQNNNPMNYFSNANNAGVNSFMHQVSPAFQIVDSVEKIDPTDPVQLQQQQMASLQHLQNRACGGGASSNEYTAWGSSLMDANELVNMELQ
How it was run: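 Binding signal here means per-feature fluorescence intensity in arbitrary units. The values were read on an Axon 4000B scanner after a custom Agilent array, double-stranded by primer extension with Cy5-dUTP, was incubated with 200 nM protein at 25 °C for 1 h in PBS with 2% BSA, salmon testes DNA and 50 µM zinc acetate, then washed. The proteins were transcription factors with an N-terminal polyhistidine tag and DsRed, expressed in E. coli BL21-CodonPlus and purified on Ni–NTA.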

Sequence	binding signal
CTCCTCCATTGCCAGTTGCTACTCATCCTCATCCTCTCCACGGAGTCACCTAGTGCAG	22600 fluorescence intensity (a.u.)
CCCGCCGCGCCGCGTCCCGGCCACCGCGCCGCCCGCCGCGCGGAGTCACCTAGTGCAG	4250 fluorescence intensity (a.u.)
AAATGTCTCCCAAAACCTCAAAATTGAGTTCCATTATGAACGGAGTCACCTAGTGCAG	61600 fluorescence intensity (a.u.)
GTCCCTATCACATCGGATGTTTGAACAAAACAGAATATACCGGAGTCACCTAGTGCAG	45600 fluorescence intensity (a.u.)
ACATGGGCCGCAATCAGGTCACGTGGCTAGGCCTTGGGCCCGGAGTCACCTAGTGCAG	3230 fluorescence intensity (a.u.)
ACCCATAGAGATCGACACTATAGGTACCGGAATAACTAAACGGAGTCACCTAGTGCAG	63800 fluorescence intensity (a.u.)
CTTGCGATGCGTGGTGAGTGGTGACTGTAATGTAATGGAACGGAGTCACCTAGTGCAG	3450 fluorescence intensity (a.u.)
TGGAAAGAATACAGTATGATATGGTCTTATTTTGTCTGCCCGGAGTCACCTAGTGCAG	41200 fluorescence intensity (a.u.)
GGCGCTGATGTCATGCTGACGTCAGTGCCTGATTTTGCTCCGGAGTCACCTAGTGCAG	56100 fluorescence intensity (a.u.)
GATGAGATGAGGGAGATACCATCAGACTTGCACCAGATGGCGGAGTCACCTAGTGCAG	3660 fluorescence intensity (a.u.)
CCTCGTCCGCCTTGGTCTTCTTCCAGCCGAGGAGCAACCGCGGAGTCACCTAGTGCAG	48200 fluorescence intensity (a.u.)
GAAACAAACACATCAGATGACGTTTGTTGAAATGCCTAACCGGAGTCACCTAGTGCAG	5000 fluorescence intensity (a.u.)
CGGGCACTCTCGTCTCCGACGTGAAGGCCCGAGATCACTGCGGAGTCACCTAGTGCAG	60900 fluorescence intensity (a.u.)
GGCGGCGATGGCGGCCGTGCTGACGGACGATTTCCTGCTCCGGAGTCACCTAGTGCAG	3220 fluorescence intensity (a.u.)
CTGAACCATCCGACTCACCACCGGTATTTCTCGGCCATCTCGGAGTCACCTAGTGCAG	3950 fluorescence intensity (a.u.)
ACTGTTATTCCTACAGGCCAAAGCTGACCTAACCAATTCACGGAGTCACCTAGTGCAG	46800 fluorescence intensity (a.u.)
TTCCATCCAGAGTGCGTCACGAACGCGCCAGTCGCCCGGTCGGAGTCACCTAGTGCAG	3990 fluorescence intensity (a.u.)
CTTGCCGTCGAAGCGAAGGAACCGCCACCCGACGTCAGCTCGGAGTCACCTAGTGCAG	5050 fluorescence intensity (a.u.)
GGGATAAAGAGAGGATGACACGTGGGACCCACATGTCAGCCGGAGTCACCTAGTGCAG	12400 fluorescence intensity (a.u.)
AGAGCCCACCAGCTGCACCGGCGTGGCATCGTCCACTTGGCGGAGTCACCTAGTGCAG	5060 fluorescence intensity (a.u.)
TTTGACTCCGATTTTATCCGACGTGGCAGCTGACTCAGCGCGGAGTCACCTAGTGCAG	25300 fluorescence intensity (a.u.)
AGCTCAGCTGTCACGGTGTCACCTGTCAGCGCCCACAACTCGGAGTCACCTAGTGCAG	6140 fluorescence intensity (a.u.)
AGCGAGACACTTTGAGATTTAGTATGAGTCATGTAAATTACGGAGTCACCTAGTGCAG	7830 fluorescence intensity (a.u.)
GAATACCAAGAACGACGTCATACAAGACTGACGTGCGGTCCGGAGTCACCTAGTGCAG	5690 fluorescence intensity (a.u.)

Sequence	binding signal
TCCTTCTTCCTTGGCCTCTTCCTAATGACAAGCCCTTGCGCGGAGTCACCTAGTGCAG	3610 fluorescence intensity (a.u.)
TCCCACTCGATTTGGGAGAAAATACAGGGATTAAACTCTGCGGAGTCACCTAGTGCAG	3550 fluorescence intensity (a.u.)
GCGCATTGGCGAGGACTGCGACTATCTGGGAAGCGTGAAGCGGAGTCACCTAGTGCAG	51500 fluorescence intensity (a.u.)
ACACATGCTTCAAGTGGCTAAGAGGGCATCCTCCCTTTTACGGAGTCACCTAGTGCAG	16000 fluorescence intensity (a.u.)
TGCTACATAAGTGACACGTCAACACCACGTTGTATAAAGACGGAGTCACCTAGTGCAG	53700 fluorescence intensity (a.u.)
CCGGAGCCAGTAGTAGCGTTGAGTCGTTGTCGCGAGATGGCGGAGTCACCTAGTGCAG	3260 fluorescence intensity (a.u.)
TCCCGCTCACCACCACGCCACGTCACCGATCCGCGCAACCCGGAGTCACCTAGTGCAG	22400 fluorescence intensity (a.u.)
AACGTGAACTAAACACATGTCGAAATGCAATCAAAATACCCGGAGTCACCTAGTGCAG	42000 fluorescence intensity (a.u.)
TTTGATGCTGATTATAGGAAAATGTAAATGTTTCTATATACGGAGTCACCTAGTGCAG	39500 fluorescence intensity (a.u.)
TACTATAGACTAGCAAATGCCAAATGACAAATTGCCAAGTCGGAGTCACCTAGTGCAG	15800 fluorescence intensity (a.u.)
AAAGAACGCAGCCTTAGAAGGAGACAGCTCATGGAGCAAGCGGAGTCACCTAGTGCAG	5000 fluorescence intensity (a.u.)
ACTTTTCCGTCACATCGTTTTAATTTCTTTAAACTTTTAACGGAGTCACCTAGTGCAG	4680 fluorescence intensity (a.u.)
ACAAACTTCCAACTTTTCTATCACATCGTTCCAATTTCAACGGAGTCACCTAGTGCAG	22100 fluorescence intensity (a.u.)
TTACGAGACGAATCTTTTAAGACTAATTGCTCCATGATTTCGGAGTCACCTAGTGCAG	3280 fluorescence intensity (a.u.)
GGCGAAGAATGCAGACATGACACGGACCCATCGACGCGGGCGGAGTCACCTAGTGCAG	3340 fluorescence intensity (a.u.)
TGTGTTCTCAATTTTGCGTGTTCTCAATGACACGTGAACACGGAGTCACCTAGTGCAG	5630 fluorescence intensity (a.u.)
TCTCTTTCTTTATTTCTTTAAAATATATTTATAGTTGTCTCGGAGTCACCTAGTGCAG	3490 fluorescence intensity (a.u.)
GTTCCATTCCAATCCCATGAAAGCAACAGCGCTGCCTATCCGGAGTCACCTAGTGCAG	35800 fluorescence intensity (a.u.)
TTTCTTTTCAGACGATGACGTCACACCGTTCTTCATGTATCGGAGTCACCTAGTGCAG	12300 fluorescence intensity (a.u.)
TTGGAGTCCGTGCTGCAGCTGGCTACAGATCTGTAGCCCGCGGAGTCACCTAGTGCAG	37600 fluorescence intensity (a.u.)
GGCTTAAAAGATTCGTTTCATAATTTACACGCAAACTGTACGGAGTCACCTAGTGCAG	3890 fluorescence intensity (a.u.)
AGAGAGAGCGTGGGTGGGGTGGGTGCTCTGGGTGACTGGGCGGAGTCACCTAGTGCAG	6040 fluorescence intensity (a.u.)
ACATCATGCCACATGCTTCCAAGAAGGATCCCATAGATGTCGGAGTCACCTAGTGCAG	4220 fluorescence intensity (a.u.)
